# Screening results as filed in PubChem.
# Hits are enriched below; roughly 4.8% of the tested compounds scored in any of these assays.
# SMARCA2 activ: activators of SMARCA2 function; MG213 cells, MMTV-luciferase reporter, dexamethasone, overnight; activation, % at 9.1 µM; 1% of 370,000 active; AID 652017; in the data active = activation above about 7.8%;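 note: 0% = vehicle wells and 100% = reference activator wells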
# hcDAF12 agonist: H. contortus DAF-12 activation, primary screen; activation, % at 6.8 µM; HEK293 hcDAF-12 lit1-tk-luc reporter, luminescence; 0% DMSO, 100% Δ7-dafachronic acid; 1.4% of 370,000 active; AID 652067;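 active = activation above the mean of all tested compounds plus 3 SD, cut at about 5.5% in these data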;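 note: 100% = response to 3 µM Δ7-dafachronic acid high control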
# hgDAF12 agonist: hgDAF-12 agonism, primary luciferase screen | HEK293 GAL4-hgDAF12 UAS-luciferase reporter, agonist luminescence; normalized to butyrate control | activation, % at 6.8 µM | 1.8% of 370,000 active | AID 687014;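 active = activation above a cutoff set at the mean of all screened compounds plus 3 SD, cut at about 10% in these data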;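 note: 0% = DMSO wells and 100% = sodium butyrate wells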
# ssDAF-12 act: activates DAF-12 receptor from parasite S. stercoralis; HEK293 ssDAF-12/GRIP1 lit1-tk-luc reporter, luminescence; % of 3 µM dafachronic acid response; activation, % at 6.8 µM; 1% of 370,000 active; AID 652126;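 active = activation above the mean over all tested compounds plus 3 SD, cut at about 0.9% in these data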;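 note: 0% = DMSO-only wells and 100% = 3 µM delta7-dafachronic acid wells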
# DAX1 inh-1: NR0B1 (DAX1) inhibition. HEK293 Gal4-DAX1 luciferase reporter, luminescence. inhibition, % at 6.75 µM. 0.99% of 340,000 active;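 active = inhibition above the mean over all tested compounds plus 3 SD, cut at about 4.2% in these data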;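 note: 0% = DAX1-transfected cells with DMSO and 100% = empty-vector control cells with DMSO; inhibition shows as a rise in luminescence from relieved DAX1 repression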
# Target sequence (P51843 207-470 limits assumed): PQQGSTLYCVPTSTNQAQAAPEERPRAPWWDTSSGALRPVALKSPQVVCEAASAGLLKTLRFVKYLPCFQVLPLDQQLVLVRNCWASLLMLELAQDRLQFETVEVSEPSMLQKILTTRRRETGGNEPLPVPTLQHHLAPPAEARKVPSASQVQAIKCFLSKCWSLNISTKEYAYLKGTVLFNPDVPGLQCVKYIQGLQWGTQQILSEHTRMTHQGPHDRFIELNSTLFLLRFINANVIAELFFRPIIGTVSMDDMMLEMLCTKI
# DAX1 inh-2: inhibitors of DAX1 repression of SF-1 activated StAR promoter. inhibition, % at 6.8 µM. 1.1% of 370,000 active. HEK293T StAR-luciferase reporter, SF-1/DAX-1 repression relief;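 active = inhibition above the mean over all tested compounds plus 3 SD, cut at about 3.6% in these data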;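 note: 0% = DAX-1 cells with DMSO and 100% = cells lacking DAX-1 with DMSO; higher inhibition means more luminescence from relief of DAX-1 repression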
# Active calls of the source: *; · = no result shown.
SMILES,SMARCA2 activ,hcDAF12 agonist,hgDAF12 agonist,ssDAF-12 act,DAX1 inh-1,DAX1 inh-2
CCCCOc1ccc(C(=O)NC2CCCCN(Cc3ccc(Cl)cc3)C2=O)cc1 (stereo unspecified),-1.9,-4.5,-2.3,-1.3,·,-1.9
Cn1c(-c2ccccc2[N+](=O)[O-])[n+](C)c2ccccc21,-3.0,0.4,-2.1,-0.5,5.0*,-0.8
CCCOC(=O)C1=C(C)NC2=C(C(=O)CCC2)C1c1cccs1 (stereo unspecified),-2.8,-2.5,-2.0,2.1*,1.3,-0.4
CC1=CC(C)(C)N=C(NC#N)N1,0.8,-1.0,-0.2,1.0*,3.0,0.0
N#CC(c1c(Cl)cccc1N1CCCCC1)N1CCCCC1 (stereo unspecified),-0.7,-1.9,3.1,-1.0,·,0.5
Cc1ccc(/C(O)=C2\C(=O)C(=O)N(CCN(C)C)C2c2ccccc2F)cc1 (stereo unspecified),0.2,-1.2,-0.8,-1.3,4.6*,-0.7
COc1cc(/C=C/C(=O)O)cc(S(=O)(=O)N2CCc3ccccc32)c1OC,5.4,2.1,0.8,2.3*,-1.6,-0.7
COc1ccc(O)c(-c2cc(-c3cccs3)[nH]n2)c1,7.5,5.8*,10.0,1.1*,1.8,0.1
FC(F)(F)c1ccccc1Cc1c(-c2ccccc2)nc2ccc(Cl)cn12,3.8,2.2,6.1,-0.1,·,0.8
O=C(Nc1ccnn1C1CCN(Cc2c[nH]c3ccccc23)CC1)c1ccccc1,1.9,6.2*,3.3,-0.5,1.0,1.9
O=C(Nc1ccc([N+](=O)[O-])cc1)C(Cc1ccccc1)N1C(=O)c2cccc3cccc(c23)C1=O (stereo unspecified),-0.4,5.0,2.5,1.4*,-0.4,0.2
COC(=O)C1=C(C)N(Cc2ccc(Br)cc2)C(=S)NC1c1ccc(OC)cc1 (stereo unspecified),-3.0,-1.3,0.5,-1.6,·,-0.5
COc1ccc(C(C(=O)Nc2ccc(F)cc2)N2CCN(c3ccncc3)CC2)cc1 (stereo unspecified),-1.1,1.4,5.2,-1.3,·,1.6
Cc1ccc(S(=O)(=O)NCC(=O)Nc2ccc3c(c2)OCO3)cc1,0.1,-0.8,0.0,-0.6,-0.7,0.3
COC(=O)c1c(NC(=O)c2ccccc2)sc(C(N)=O)c1C,0.9,3.5,-3.6,1.0*,0.0,1.8
COc1cc(NC(=O)c2ccc(C)cc2)c(OC)cc1NC(=O)CN1CCCCC1,-1.8,-0.2,0.2,-0.9,-1.0,-0.5
COc1ccc(-c2cc(C(=O)N3CCCc4ccccc43)no2)cc1,0.7,0.3,5.4,-1.6,0.5,-0.1
O=C(Nc1cccc(Cl)c1)NN(c1ccccc1)C1CCS(=O)(=O)C1 (stereo unspecified),-1.6,-0.9,7.1,-1.6,·,-0.4
Cc1ccccc1-c1nc2sc3c(c2c(=O)n1N)CCCC3,1.5,-1.5,-2.3,-1.1,4.5*,0.2
Cc1cc(N2CCOCC2)ccc1/C=C\[N+](=O)[O-],0.9,0.6,3.9,16.2*,-0.7,0.3
O=C(Nc1nnc(CC(c2ccccc2)c2ccccc2)s1)c1ccco1,2.0,-0.7,-1.7,-1.3,4.5*,-0.8
CCN(CC(=O)Nc1ccc2c(c1)OCCO2)C(=O)c1cc(Cl)nc2ccccc12,-1.9,0.3,8.2,-1.0,-0.2,-1.5
Cc1ccc(-n2nc3c(n2)/C(=N/O)CC/C3=N\O)cc1,3.1,5.0,12.2*,0.9,-1.1,4.4*
Cc1ccc(-n2c(SCC(=O)Nc3ccccc3-c3ccccc3)nnc2-c2ccco2)cc1,-1.4,-2.8,-1.0,-1.7,·,-0.9
Cn1c(-c2ccccc2Br)n[nH]c1=S,-0.7,5.6*,-0.1,-1.2,-0.7,0.1
SMILES,SMARCA2 activ,hcDAF12 agonist,hgDAF12 agonist,ssDAF-12 act,DAX1 inh-1,DAX1 inh-2
O=C(CSc1nc2c(cnn2-c2ccc(F)cc2)c(=O)[nH]1)N1CCCc2ccccc21,4.9,-0.1,0.9,-1.0,1.0,0.5
O=C(/C=C/c1cccs1)Nc1cccc(NC(=O)/C=C/c2cccs2)n1,-1.4,-0.3,1.7,-1.4,-3.7,-2.1
O=C(CN1CCOCC1)NN1CC(=O)N(c2ccc(Cl)cc2)CC1=O,2.4,0.3,-0.5,-1.3,5.6*,0.1
CCN1C(=S)SC(=O)C1=C1C=C(C)N(CCO)C(C)=C1,7.2,1.7,11.5*,-0.1,4.0,3.8*
Cc1cc(NCc2ccccc2)n2ncc(-c3ccccc3)c2n1,1.4,4.0,9.2,0.9*,1.7,4.1*
O=C1c2ccccc2C(=O)N1c1ccccc1,-0.8,-2.1,0.8,-1.6,5.2*,0.0
COCCn1c(C)cc(C(=O)COC(=O)c2ccc(Br)o2)c1C,1.6,0.6,1.2,-1.0,5.4*,0.8
Cc1cc2c(cc1C)/C(=N/NC(=O)c1ccccn1)CCC2,4.6,4.0,10.7*,-0.4,·,2.7
CCCCCCNC(=O)C1CSCCS(=O)(=O)N1Cc1ccc(OC)cc1 (stereo unspecified),-1.1,-1.9,-0.8,-1.6,·,0.4
O=C(N/N=C/c1ccc(-c2cccc([N+](=O)[O-])c2)o1)c1cccs1,6.0,5.7*,5.5,1.8*,0.2,-0.7
Cc1ccc(-c2cc(C(=O)NCCCN3CCOCC3)no2)cc1,-11.5,-4.7,-8.7,-2.3,-2.5,-1.6
Cc1cc(OCC(=O)N(C)Cc2ccccc2)ccc1Cl,3.6,4.4,8.6,1.6*,1.7,0.8
CCCOc1ccc(C(=O)Nc2ccc3c(c2)OCCO3)cc1,1.9,5.7*,12.6*,0.7,0.4,2.2
C[C@H]1CN(C(=O)OC(C)(C)C)CCN1c1ccc(N2CC[C@H](O)C2)c(C#N)c1,3.1,0.7,2.1,-0.7,·,-0.4
C/C(=N/NC(=O)c1ccc2c(c1)OCO2)c1ccc(Br)s1,4.1,-0.2,3.2,0.9*,1.2,0.5
COC(=O)[C@]12C[C@H](CC(=O)NCc3cccs3)C(=O)N(Cc3ccco3)C1=C[C@H](C(C)C)O[C@@H]2C1CC1,-4.5,-3.3,-2.5,-1.1,·,-0.6
O=C(NNc1nc2ccccc2s1)c1ccccc1F,-0.1,5.8*,-1.4,0.0,0.3,-0.1
Cc1ccc(C(=O)Nc2nc(C)c(C(=O)N(C)C)s2)o1,4.0,1.7,2.1,-0.7,1.7,4.4*
O=C(CNc1ccc2ccccc2c1)N/N=C/c1ccc(C(=O)O)cc1,0.9,5.2,4.8,-0.5,1.7,-0.1
COC(=O)C1=C(C)N(CC(C)C)C(=S)NC1c1ccc(Cl)cc1 (stereo unspecified),-4.6,0.9,-0.6,-0.9,·,-1.0
C[C@@H]1C[C@H]2[C@@H](C)C(=O)N3[C@H](c4ccccc4)[C@H](C)C[C@H]3[C@@H](C)C(=O)N2[C@@H]1c1ccccc1,-1.4,-0.6,0.8,-0.9,·,-0.4
Cc1cc(C2=NNC(=Nc3ccccc3)SC2)c(C)n1C,-1.1,1.6,8.2,0.6,5.4*,1.5
